Source: PubChem BioAssay (NCATS)
Results filed as inconclusive are left out. Unmarked numbers belong to inactive results. Calls of active or inactive are those of the source. Unless noted, the call rests on the fitted dose curve.

Tested on: not listed separately
Assay: AP1 Signaling Pathway (AID 357; active means well fitted curve in either direction with a large enough effect, not every such curve was filed as active;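 further: ME-180 reporter cells stimulated with EGF at its EC50 level; on the % scale 0 is the no-effect control and ±100 the full control effect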)
Details: ME-180 (cervical carcinoma) AP-1-bla reporter, EGF-induced, beta-lactamase ratio, 5 h; series mostly up to 17.2 µM; activity change, negative = inhibition: at the top concentration
Outline: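 Titration-series screen for positive or negative modulators of EC50 EGF-induced signaling in ME-180 cells carrying an AP-1-driven beta-lactamase reporter. After 5 hours at 37 degrees Celsius, CCF4 460nm/530nm emission ratio gave %Activity; AC50 values derived.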

| SMILES | outcome | activity change, negative = inhibition [%] |
| --- | --- | --- |
| CN1C(C)(C)CCCC1(C)C | inactive |  |
| NC(N)=NCCN1CCCCCCC1 |  | -1.27 |
| CCS(=O)(=O)CCn1c([N+](=O)[O-])cnc1C | inactive |  |
| NS(=O)(=O)c1cc2c(cc1C(F)(F)F)NCNS2(=O)=O | inactive |  |
| CC1CCc2cc(F)cc3c(=O)c(C(=O)O)cn1c23 (stereo not drawn) |  | -2.84 |
| CN1CCCN=C1COC(=O)C(O)(c1ccccc1)C1CCCCC1 (stereo not drawn) |  | -10.7 |
| CC(=O)N[C@@H](CC(C)C)C(=O)O |  | 1.07 |
| OC(CCN1CCCC1)(c1ccccc1)C1CCCCC1 (stereo not drawn) |  | 12.1 |
| O=C(O)CCCc1ccccc1 |  | 1.37 |
| CC(=O)[C@@]1(O)CC[C@H]2[C@@H]3C[C@H](C)C4=CC(=O)C=C[C@]4(C)[C@@]3(F)[C@@H](O)C[C@@]21C |  | -1.91 |
| COc1ccc(NS(=O)(=O)c2ccc(N)cc2)nn1 | inactive |  |

Target: Cytochrome P450 1A2 (Homo sapiens) (UniProt P05177)
Sequence (P05177 whole entry, looked up): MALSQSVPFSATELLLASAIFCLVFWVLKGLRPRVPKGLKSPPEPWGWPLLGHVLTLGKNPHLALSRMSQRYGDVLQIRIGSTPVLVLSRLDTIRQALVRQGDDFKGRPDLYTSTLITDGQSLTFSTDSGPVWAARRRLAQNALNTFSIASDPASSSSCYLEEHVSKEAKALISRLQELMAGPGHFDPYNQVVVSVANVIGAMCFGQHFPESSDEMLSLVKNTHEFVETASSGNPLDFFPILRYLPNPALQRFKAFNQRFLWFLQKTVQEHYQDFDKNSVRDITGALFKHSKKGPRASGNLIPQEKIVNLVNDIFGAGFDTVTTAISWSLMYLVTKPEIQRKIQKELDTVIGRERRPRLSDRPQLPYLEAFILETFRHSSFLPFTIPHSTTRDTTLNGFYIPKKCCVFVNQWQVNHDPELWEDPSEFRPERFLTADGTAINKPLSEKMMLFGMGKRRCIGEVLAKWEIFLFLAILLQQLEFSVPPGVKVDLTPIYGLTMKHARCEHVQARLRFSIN
Assay: p450-cyp1a2 (AID 410); further: potency means the concentration at half of the fitted maximal effect;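 on activity change, negative = inhibition: -100% = full effect of reference inhibitor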
Details: recombinant CYP1A2, luciferin-ME demethylation, luminescence; series mostly up to 25.6 µM; activity change, negative = inhibition: at the top concentration
Outline: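 Luminescent demethylation readout: Luciferin-ME (100uM, equal to Km) turned over by 20nM CYP1A2 for 60 min at room temperature after NADPH regeneration addition, following 10 min compound preincubation. Normalization used 57 uM furafylline as full inhibition.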

| SMILES | activity change, negative = inhibition | Potency |
| --- | --- | --- |
| CN(C(=O)c1c(O)c2ccccc2n(C)c1=O)c1ccccc1 | -1% [at 57 µM] |  |
| CC(C)(C)C(=O)OCOC(=O)[C@@H]1N2C(=O)[C@@H](NC(=O)[C@H](N)c3ccccc3)[C@H]2SC1(C)C | -6.2% |  |
| CC[N+](C)(CC)CCOC(=O)C1c2ccccc2Oc2ccccc21 |  | 10 µM (active) |
| C[N+](C)(C)CC[N+]1(C)Cc2c(Cl)c(Cl)c(Cl)c(Cl)c2C1 | -15.9% [at 57 µM] |  |

Tested on: not listed separately
Assay: Cell Viability - BJ (AID 421);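 further: potency means the concentration at half of the fitted maximal effect; cells exposed to compound for 40 hours at 37 °C before readout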
Details: BJ fibroblast viability, qHTS
Outline: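 Cytotoxicity as drop in intracellular ATP (CellTiter-Glo, 20 min RT) after 40 hr compound exposure of BJ fibroblasts at 37 °C. Titrations scaled between DMSO and 100 uM tamoxifen, Hill-fitted for AC50.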

| SMILES | Potency [µM] |
| --- | --- |
| CC(=O)Nc1ccccc1 | > 92 |
| CC(=O)Nc1cccc(O)c1 | > 92 |
| CCN(CC)C(=O)c1cccc(C)c1 | > 92 |
| O=C1C(c2[nH]c3ccccc3c2O)=Nc2ccccc21 | > 92 |
| Cc1c(N(C)C)c(=O)n(-c2ccccc2)n1C | > 92 |
| CC(=O)OCC(COC(C)=O)OC(C)=O | > 92 |
| COc1ccc(O)cc1 | > 92 |
| CCCCCCCC(=O)OCC(COC(=O)CCCCCCC)OC(=O)CCCCCCC | > 92 |
| C=CCNC(N)=S | > 92 |
| CC1CC(OC(=O)c2ccccc2O)CC(C)(C)C1 (stereo not drawn) | > 92 |
| FC(F)(F)C(Cl)Br (stereo not drawn) | > 92 |
| CCCCCC(N)=O | > 92 |
| O=C(c1ccccc1)C(O)c1ccccc1 (stereo not drawn) | > 92 |
| Cc1cc(=O)[nH]c(=S)[nH]1 | > 92 |
| CCCC(O)C(CC)CO (stereo not drawn) | > 92 |
| CC(=O)Nc1ccc(C(=O)O)cc1 | > 92 |
| O=C(O)CCCCC1CCSS1 (stereo not drawn) | > 92 |
| O=C1c2cccc(O)c2C(=O)c2c(O)cccc21 | > 92 |

Tested on: not listed separately
Assay: Cell Viability - Jurkat (AID 426;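 active means dose-dependent loss of cell ATP signal giving a full or clear fitted curve, ranked by lower potency value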;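 further: potency means the concentration at half of the fitted maximal effect; cells exposed to compound for 40 hours at 37 °C before ATP read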)
Details: qHTS
Outline: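 Cytotoxicity taken as drop in cellular ATP (CellTiter-Glo luminescence, 20 min room temperature) after 40 hr, 37C treatment of 5000 Jurkat Clone E6-1 cells per well; concentration-response fitted with Hill equation for AC50.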

| SMILES | Potency [µM] |
| --- | --- |
| CC(=O)Nc1ccccc1 | > 92 |
| CC(=O)Nc1cccc(O)c1 | > 92 |
| CCN(CC)C(=O)c1cccc(C)c1 | > 92 |
| O=C1C(c2[nH]c3ccccc3c2O)=Nc2ccccc21 | > 92 |
| Cc1c(N(C)C)c(=O)n(-c2ccccc2)n1C | > 92 |
| CC(=O)OCC(COC(C)=O)OC(C)=O | > 92 |
| COc1ccc(O)cc1 | > 92 |
| CCCCCCCC(=O)OCC(COC(=O)CCCCCCC)OC(=O)CCCCCCC | > 92 |
| C=CCNC(N)=S | > 92 |
| CC1CC(OC(=O)c2ccccc2O)CC(C)(C)C1 (stereo not drawn) | > 92 |
| FC(F)(F)C(Cl)Br (stereo not drawn) | > 92 |
| CCCCCC(N)=O | > 92 |
| O=C(c1ccccc1)C(O)c1ccccc1 (stereo not drawn) | > 92 |
| Cc1cc(=O)[nH]c(=S)[nH]1 | > 92 |
| CCCC(O)C(CC)CO (stereo not drawn) | > 92 |
| CC(=O)Nc1ccc(C(=O)O)cc1 | > 92 |
| O=C(O)CCCCC1CCSS1 (stereo not drawn) | > 92 |

Tested on: not listed separately
Assay: Cell Viability - Hek293 (AID 427;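 active means compounds whose dose-response curve shows a full or clear partial loss of cell viability, called from curve shape rather than a numeric limit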;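 further: potency means the concentration at half of the fitted maximal effect; cells exposed to compound for 40 hours at 37 °C before reading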)
Details: qHTS
Outline: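 Luminescent ATP content (CellTiter-Glo, 20 min at room temperature) was measured after a 40 hr, 37 °C compound exposure of HEK293 cells. AC50 values came from Hill-equation fits of qHTS concentration-response data normalized to DMSO and 100 uM tamoxifen.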

| SMILES | Potency [µM] |
| --- | --- |
| CC(=O)Nc1ccccc1 | > 92 |
| CC(=O)Nc1cccc(O)c1 | > 92 |
| CCN(CC)C(=O)c1cccc(C)c1 | > 92 |
| O=C1C(c2[nH]c3ccccc3c2O)=Nc2ccccc21 | > 92 |
| Cc1c(N(C)C)c(=O)n(-c2ccccc2)n1C | > 92 |
| CC(=O)OCC(COC(C)=O)OC(C)=O | > 92 |
| COc1ccc(O)cc1 | > 92 |
| CCCCCCCC(=O)OCC(COC(=O)CCCCCCC)OC(=O)CCCCCCC | > 92 |
| C=CCNC(N)=S | > 92 |
| CC1CC(OC(=O)c2ccccc2O)CC(C)(C)C1 (stereo not drawn) | > 92 |
| FC(F)(F)C(Cl)Br (stereo not drawn) | > 92 |
| CCCCCC(N)=O | > 92 |
| O=C(c1ccccc1)C(O)c1ccccc1 (stereo not drawn) | > 92 |
| Cc1cc(=O)[nH]c(=S)[nH]1 | > 92 |
| CCCC(O)C(CC)CO (stereo not drawn) | > 92 |
| CC(=O)Nc1ccc(C(=O)O)cc1 | > 92 |
| O=C(O)CCCCC1CCSS1 (stereo not drawn) | > 92 |
| O=C1c2cccc(O)c2C(=O)c2c(O)cccc21 | > 92 |
